The record followed here is PubChem BioAssay.

Active and inactive are the calls of the source. Unless noted, how the calls were made is not given here.

Assay [1] is described as follows: compounds binding Alexa647 anti-His antibody – biochemical, small-molecule microarray, 635 nm fluorescence, artefact control for SMM control protein annotation, primary screen (AID 1128).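 Further: score merges feature fluorescence with signal-to-noise for each printed compound spot.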 Particulars: higher = more signal.
The test system of assay [2] is Human papillomavirus type 1a E7 protein (residues 1-88). Briefly: HPV1a E7 small-molecule binders, primary screen, biochemical, small-molecule microarray, residues 1-88, 635 nm (AID 1129). To be noted: small-molecule microarray binding, fluorescence 635 nm; higher = more signal.
For assay [3], the target named is Focal adhesion kinase 1 (Homo sapiens) (UniProt Q05397). In words: PTK2 protein binding on printed compound slides – biochemical, small-molecule microarray, 635/667 nm fluorescence, BSA, DTT, primary screen (AID 1130).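 Further: composite of spot emission at 667 nm and signal to noise over triplicate slides.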 To be noted: 635 nm fluorescence, higher = more signal.
Sequence of Focal adhesion kinase 1 (Homo sapiens) (Q05397 whole entry, looked up): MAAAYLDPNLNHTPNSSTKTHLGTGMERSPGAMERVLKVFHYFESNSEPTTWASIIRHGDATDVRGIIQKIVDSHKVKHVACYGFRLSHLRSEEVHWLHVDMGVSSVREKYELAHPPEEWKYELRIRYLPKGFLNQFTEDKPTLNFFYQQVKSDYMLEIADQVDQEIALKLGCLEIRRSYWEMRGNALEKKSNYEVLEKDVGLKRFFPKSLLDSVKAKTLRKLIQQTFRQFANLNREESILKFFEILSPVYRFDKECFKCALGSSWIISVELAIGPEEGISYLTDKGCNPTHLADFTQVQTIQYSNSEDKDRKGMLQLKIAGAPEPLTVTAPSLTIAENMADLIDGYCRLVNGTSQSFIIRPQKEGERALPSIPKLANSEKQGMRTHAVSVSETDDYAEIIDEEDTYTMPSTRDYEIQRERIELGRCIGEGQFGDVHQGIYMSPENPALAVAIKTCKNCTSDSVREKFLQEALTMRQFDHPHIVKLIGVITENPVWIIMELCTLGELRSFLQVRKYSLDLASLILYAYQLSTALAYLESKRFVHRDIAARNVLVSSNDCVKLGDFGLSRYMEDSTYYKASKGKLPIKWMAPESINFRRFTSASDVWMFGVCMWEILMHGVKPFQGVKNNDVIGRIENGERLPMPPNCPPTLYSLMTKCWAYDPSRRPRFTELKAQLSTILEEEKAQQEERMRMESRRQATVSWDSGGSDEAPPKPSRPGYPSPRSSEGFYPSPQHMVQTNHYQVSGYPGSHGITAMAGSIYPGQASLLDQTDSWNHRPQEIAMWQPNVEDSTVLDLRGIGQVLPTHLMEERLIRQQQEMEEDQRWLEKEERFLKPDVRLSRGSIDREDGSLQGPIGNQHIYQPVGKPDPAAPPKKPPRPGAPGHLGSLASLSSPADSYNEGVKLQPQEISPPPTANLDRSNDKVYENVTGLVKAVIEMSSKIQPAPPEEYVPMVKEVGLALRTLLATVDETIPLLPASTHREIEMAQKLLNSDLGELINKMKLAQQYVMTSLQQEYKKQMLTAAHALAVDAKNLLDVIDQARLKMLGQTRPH
The subject of assay [4] is Fibrinogen (Alexa647-labelled). Briefly: Alexa647-fibrinogen binding to printed small molecules – biochemical, small-molecule microarray, 635/667 nm fluorescence, artefact control for SMM control-protein annotation, profiling panel (AID 1131).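 Further: z-score merges 667 nm fluorescence with per-spot signal-to-noise over triplicate slides.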 To be noted: fibrinogen-A647 binding fluorescence, higher = more signal.
For assay [5], the target named is Follistatin (Homo sapiens) (UniProt P19883). In words: FST protein binding to printed compounds – biochemical, small-molecule microarray, 635/667 nm fluorescence, primary screen (AID 1132). To be noted: 635 nm fluorescence, higher = more signal.
Sequence of Follistatin (Homo sapiens) (P19883 whole entry, looked up): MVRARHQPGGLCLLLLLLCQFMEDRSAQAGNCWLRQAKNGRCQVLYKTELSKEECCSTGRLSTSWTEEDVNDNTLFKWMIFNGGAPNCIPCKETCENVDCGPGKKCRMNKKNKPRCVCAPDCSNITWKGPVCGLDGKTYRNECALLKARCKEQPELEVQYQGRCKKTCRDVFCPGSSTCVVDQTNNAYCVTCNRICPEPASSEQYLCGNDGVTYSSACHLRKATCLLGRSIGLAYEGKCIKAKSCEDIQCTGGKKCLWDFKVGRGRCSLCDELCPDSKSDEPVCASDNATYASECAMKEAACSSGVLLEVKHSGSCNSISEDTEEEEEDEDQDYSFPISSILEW
The target of assay [6] is Fibroblast growth factor 2 (Homo sapiens) (UniProt P09038). In words: basic fibroblast growth factor binding to printed compounds – biochemical, small-molecule microarray, 635/667 nm fluorescence, primary screen (AID 1133). Particulars: FGF2, fluorescence 635/667, higher = more signal.
Sequence of Fibroblast growth factor 2 (Homo sapiens) (P09038 whole entry, looked up): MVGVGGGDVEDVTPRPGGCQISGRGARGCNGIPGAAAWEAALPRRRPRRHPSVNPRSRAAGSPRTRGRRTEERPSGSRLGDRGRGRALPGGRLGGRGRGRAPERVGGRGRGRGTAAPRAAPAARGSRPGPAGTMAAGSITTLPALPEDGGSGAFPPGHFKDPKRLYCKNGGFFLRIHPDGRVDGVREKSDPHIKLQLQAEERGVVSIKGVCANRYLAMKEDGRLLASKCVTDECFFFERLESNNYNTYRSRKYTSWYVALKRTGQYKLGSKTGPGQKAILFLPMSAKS
Assay [7] is described as follows: JC-1 mitochondrial potential readout, lung cancer cells – cell-based, A549, JC-1 fluorescence, basal, 24 h, 100 nL, profiling panel (AID 1138).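 Further: A549 lung adenocarcinoma cells under basal conditions with no added stimulus; test concentration not given here.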 Particulars: higher = more signal.
In a further assay the test system is Lefty1. In words: Lefty1 protein binding to printed compounds – biochemical, small-molecule microarray, 635/667 nm fluorescence, primary screen (AID 1139). To be noted: fluorescence 635/667, higher = more signal.
The test system of assay [8] is wheat germ agglutinin (Triticum aestivum), Alexa647-labelled. In words: Alexa647-WGA lectin binding to printed small molecules – biochemical, small-molecule microarray, 635/667 nm fluorescence, artefact control for SMM control-protein annotation, profiling panel (AID 1140).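 Further: score merges 667 nm feature emission with signal to noise over triplicate slides.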 To be noted: WGA-A647 binding, 635 nm fluorescence, higher = more signal.
In assay [9] the target is Luciferin 4-monooxygenase (Photinus pyralis) (UniProt P08659). In words: inhibition of purified Photinus pyralis luciferase – biochemical, luminescence, purified enzyme, 2006 set, primary screen (AID 1141).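 Further: cell-free assay with purified firefly luciferase at 100 ng per well in PBS; test concentration not given here.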 Particulars: purified firefly luciferase, SteadyGlo luminescence, 30 min; higher = more signal, called active from +8 up or from −8 down.
Sequence of Luciferin 4-monooxygenase (Photinus pyralis) (P08659 whole entry, looked up): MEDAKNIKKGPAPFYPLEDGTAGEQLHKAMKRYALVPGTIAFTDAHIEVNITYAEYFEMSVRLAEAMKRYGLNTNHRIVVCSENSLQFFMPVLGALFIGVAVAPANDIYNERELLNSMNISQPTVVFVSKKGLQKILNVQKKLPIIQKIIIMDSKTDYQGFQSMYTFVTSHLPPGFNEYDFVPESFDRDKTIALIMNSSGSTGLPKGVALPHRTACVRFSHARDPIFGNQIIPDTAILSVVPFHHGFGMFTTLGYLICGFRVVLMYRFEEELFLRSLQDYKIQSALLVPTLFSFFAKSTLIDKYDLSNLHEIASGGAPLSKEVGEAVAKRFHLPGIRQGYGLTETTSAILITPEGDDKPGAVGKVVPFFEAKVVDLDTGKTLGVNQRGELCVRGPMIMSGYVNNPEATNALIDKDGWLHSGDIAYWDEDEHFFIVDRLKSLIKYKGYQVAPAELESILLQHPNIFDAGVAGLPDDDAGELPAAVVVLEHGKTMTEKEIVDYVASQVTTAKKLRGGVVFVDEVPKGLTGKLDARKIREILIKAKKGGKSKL
Assay [10] has as its system Wnt5a (protein binding on small-molecule microarray). Briefly: small molecules binding Wnt5a protein – biophysical, small-molecule microarray, 635/667 nm fluorescence, primary screen (AID 1142).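 Further: fluorescence read at 667 nm with signal to noise per printed feature.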 Particulars: 635 nm fluorescence, higher = more signal.
Assay [11] in a line: ATP-based viability of Huh7 replicon cells – cell-based, CellTiter-Glo luminescence, basal, 48 h, cytotoxicity control for HCV replication inhibitor project, primary screen (AID 1143).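 Further: Huh7 hepatoma cells carrying a hepatitis C replication reporter with no stimulus; test concentration not given here.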 Particulars: higher = more signal, called active from +8 up or from −8 down. A general note: Replicon systems follow genome replication, usually without infectious particles.
Assay [12] in a line: Pseudomonas biofilm growth suppression – PAO1 strain, BacTiter-Glo luminescence, LB-PBS, primary screen (AID 1144). Particulars: P. aeruginosa PAO1 biofilm, 12 h, higher = more signal.
A short description of assay [13]: basal CRE-LacZ reporter activity in PC12 – cell-based, unstimulated, primary screen (AID 1145). To be noted: no forskolin, luminescence, 4.5 h, higher = more signal, called active from +8 up or from −8 down.
Assay [14] can be described thus: forskolin-driven CRE-LacZ activity in PC12 – cell-based, CRE-LacZ reporter, forskolin-stimulated, primary screen (AID 1146).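 Further: PC12 cells with 6xCRE LacZ reporter stimulated by forskolin 10 µM; beta-galactosidase reporter signal reflecting CREB driven transcription.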 To be noted: luminescence, 4.5 h, higher = more signal, called active from +8 up or from −8 down.
Assay [15] concerns the target Streptavidin (Streptomyces avidinii) (UniProt P22629). In words: compounds binding control protein streptavidin – biophysical, small-molecule microarray, 635/667 nm fluorescence, artefact control for SMM compound annotation, primary screen (AID 1147).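 Further: signal reflects streptavidin binding to arrayed compounds as a control protein.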 Particulars: higher = more signal.
Assay [16] can be described thus: probe aInhba binding on compound microarray – biochemical, small-molecule microarray, 635/667 nm fluorescence, primary screen (AID 1148).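 Further: score merges 667nm spot fluorescence with signal-to-noise for antibody binding to printed compounds.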 Particulars: higher = more signal.
Assay [17] deals with Torsin-1A (Homo sapiens) (UniProt O14656). In words: TOR1A wild-type binding on microarray – cell lysate, small-molecule microarray, lysate, 635/667 nm, primary screen (AID 1149). To be noted: COS7 hTOR1A-WT lysate, 635 nm fluorescence, higher = more signal.
Sequence of Torsin-1A (Homo sapiens) (O14656 whole entry, looked up): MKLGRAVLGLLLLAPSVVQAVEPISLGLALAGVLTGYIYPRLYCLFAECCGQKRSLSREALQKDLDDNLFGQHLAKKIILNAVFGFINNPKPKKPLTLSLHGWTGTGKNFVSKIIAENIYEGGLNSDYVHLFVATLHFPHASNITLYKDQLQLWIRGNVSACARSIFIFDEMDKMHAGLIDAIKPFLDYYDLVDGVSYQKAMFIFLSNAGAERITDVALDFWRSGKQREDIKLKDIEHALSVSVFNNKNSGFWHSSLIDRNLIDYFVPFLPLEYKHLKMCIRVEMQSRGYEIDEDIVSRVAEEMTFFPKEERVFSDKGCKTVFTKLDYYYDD
The target is the same in assay [18]. Briefly: torsin A mutant lysate binding on microarrays – cell lysate, small-molecule microarray, COS7 lysate, 635/667 nm fluorescence, primary screen (AID 1150).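 Further: score pools 667 nm emission and signal to noise measuring lysate protein binding.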 To be noted: COS7 hTOR1A mutant lysate, 635 nm fluorescence, higher = more signal.
Assay [19] relates to Sonic hedgehog protein (Shh). Briefly: Sonic hedgehog microarray binding compounds – biochemical, small-molecule microarray, 635/667 nm fluorescence, primary screen (AID 1151).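 Further: Shh protein binding to compounds spotted on small-molecule microarray slides; score combines spot fluorescence intensity with signal-to-noise across triplicate slides.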 To be noted: 635 nm fluorescence, higher = more signal.

Sequence of Streptavidin (Streptomyces avidinii) (P22629 whole entry, looked up): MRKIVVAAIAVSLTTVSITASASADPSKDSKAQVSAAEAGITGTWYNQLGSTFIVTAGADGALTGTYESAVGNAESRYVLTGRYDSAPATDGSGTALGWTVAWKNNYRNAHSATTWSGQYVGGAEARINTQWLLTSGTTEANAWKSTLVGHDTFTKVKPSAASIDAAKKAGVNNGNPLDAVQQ

Take `Cc1ccc(S(=O)(=O)N[C@H]2COC(=O)CC=C[C@@H](C)COC(=O)CC=C[C@@H]2C)cc1`: the composite z-score in assay [1] is -0.142; in assay [2], -0.408; in assay [3] it was 0.309; in [4], -1.08; in [5], 1.42; in assay [6] it was 1.4. In addition, the composite z-score with Lefty1 was 1.23; in assay [8], -0.678; in assay [10] it was -0.0032; in assay [15] it was 0.407; in assay [16], -0.0645; with Torsin-1A (Homo sapiens) [17] it was 0.346. Besides, the values for the composite z-score (with Torsin-1A (Homo sapiens) [18]; in assay [19]) were -0.534 and 1.92, respectively. In addition, the z-score in assay [7] was 0.447; in assay [9], -0.268 (inactive); in [11], 0.319 (inactive); in assay [12] it was -0.748 (inactive); in assay [13], -0.0223 (inactive); in [14], 0.113 (inactive).
On to `COC(=O)[C@H](C)NC(=O)CCC1CC(OC(=O)NCc2ccc3c(c2)OCO3)CC2(CCCC(COC(=O)NCC(c3ccccc3)c3ccccc3)O2)O1` (stereo not given in full), for which the composite z-score in assay [1] turned out to be 1.31; in [2] it was 1.22; in assay [3], 0.136; in assay [4], 0.925; in assay [5] it was 0.986; in assay [6] it was 0.903. In addition, the composite z-score in the assay on Lefty1 is 1.25; in [8], 0.31; in assay [10], 0.6; in [15], 0.693; in assay [16], -0.0719; with Torsin-1A (Homo sapiens) [17], 0.0104. Also, the composite z-score in the assay with Torsin-1A (Homo sapiens) [18] amounted to 0.947; in [19], 1.97. For the same compound, the z-score in assay [7] is -1.35; in assay [9] it was 0.834 (inactive); in assay [11] it was -4.67 (inactive); in assay [12], -0.405 (inactive); in [13] it was -0.437 (inactive); in assay [14] it was 1.96 (inactive).
With `Cc1cc2c(c(=O)o1)[C@@H](O)[C@H]1O[C@H]1C2=O`, the composite z-score in assay [1] was 0.432; in assay [2] it was 0.281; in assay [3] it was 0.123; in [4] it was -0.116; in assay [5] it was 0.629; in assay [6] it was 0.374. In addition, the composite z-score with Lefty1 worked out at 1.32; in assay [8], 0.201; in assay [10], 0.149; in assay [15] it was 0.361; in [16], 0.0073; with Torsin-1A (Homo sapiens) [17], 0.102. Moreover, the results for the composite z-score (with Torsin-1A (Homo sapiens) [18]; in assay [19]) were 0.253 and 1.1, respectively. In addition, the z-score in assay [7] was -1.32; in [9], 0.476 (inactive); in [11], 0.773 (inactive); in assay [12] it was 0.0297 (inactive); in assay [13], -0.255 (inactive); in assay [14] it was 0.0917 (inactive).
`COC(=O)[C@@H]1CC[C@H](C)[C@@H](c2ccc(C)cc2)N1C(=O)c1ccc(C=NO[C@@H](C)c2cn([C@H](CO)Cc3ccccc3)nn2)cc1`: the composite z-score in assay [1] is 1.37; in assay [2] it was 1.13; in assay [3], 0.262; in [4], 0.648; in [5], 0.717; in [6], 1.16. In addition, the composite z-score was 1.23 with Lefty1; 0.147 in assay [8]; 0.408 in assay [10]; 0.279 in assay [15]; -0.024 in [16]; 0.243 with Torsin-1A (Homo sapiens) [17]. Besides, the composite z-score was 0.634 with Torsin-1A (Homo sapiens) [18] and 0.738 in [19]. Besides, the z-score was 1.04 in assay [7]; -0.249 (inactive) in [9]; -2.15 (inactive) in assay [11]; 0.476 (inactive) in [12]; 5.32 (inactive) in assay [13]; -0.216 (inactive) in assay [14].
In the case of `COC(=O)CC=C[C@@H](C)[C@@H](C=NOCC[C@@H]1C=C[C@H](OC(C)=O)[C@@H](COC(C)=O)O1)NS(=O)(=O)c1ccc(C)cc1`, the composite z-score is 2.34 in assay [1]; -0.185 in assay [2]; 0.15 in [3]; -0.329 in assay [4]; 0.273 in [5]; 0.237 in [6]. Moreover, the composite z-score with Lefty1 was 0.36; in [8], -0.477; in assay [10], 0.146; in [15], -0.376; in assay [16], -0.0523; with Torsin-1A (Homo sapiens) [17], 1.14. Besides, the composite z-score with Torsin-1A (Homo sapiens) [18] stood at 1.44; in [19], 0.554. In addition, the z-score was -0.482 in assay [7]; 1.2 (inactive) in [9]; 0.415 (inactive) in assay [11]; 0.493 (inactive) in assay [12]; 1.28 (inactive) in [13]; 0.378 (inactive) in assay [14].
